± gives the standard deviation of the averaged measurements.
System: AmpC beta-lactamase (E. coli)
Assay: AmpC inhibition relative to DMSO; higher = more inhibition
Method in brief: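 The reported figure is percent inhibition relative to solvent-only wells. E. coli AmpC β-lactamase (5 nM) in 50 mM sodium phosphate, pH 7.0, 1.0% DMSO, plus or minus 0.01% Triton X-100, was incubated for 5 min at RT with compounds at 4, 11, 33 and 100 μM, after which nitrocefin was added and absorbance at 482 nm was read for 5 min. Rates were background-subtracted against enzyme-free wells and averaged across four technical replicates.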

[1] = 4 µM, detergent: 0.01% Triton X-100
[2] = 11 µM, detergent: 0.01% Triton X-100
[3] = 33 µM, detergent: 0.01% Triton X-100
[4] = 100 µM, detergent: 0.01% Triton X-100
[5] = 100 µM, detergent: no detergent

Structure (SMILES) | AmpC inhibition [1] [%] | AmpC inhibition (4 µM, detergent: no detergent) [%] | AmpC inhibition [2] [%] | AmpC inhibition (11 µM, detergent: no detergent) [%] | AmpC inhibition [3] [%] | AmpC inhibition (33 µM, detergent: no detergent) [%] | AmpC inhibition [4] [%] | AmpC inhibition [5] [%]
O=C1/C(=C/c2ccc(O)c(Br)c2)CCC/C1=C\c1ccc(O)c(Br)c1 | 4.59 ± 5 | 7.44 ± 6.5 | 9.28 ± 8.5 | 55.4 ± 9.9 | 5.98 ± 3.4 | 78.6 ± 1.3 | -4.62 ± 5.8 | 81.8 ± 1.7
CCCCCCCCCCCC1=C(O)C(=O)C=C(O)C1=O | 8.62 ± 5.2 | -3.71 ± 8 | 2.92 ± 1.7 | 17.5 ± 8.6 | 3.12 ± 4.7 | 60.9 ± 17 | 5.91 ± 2.8 | 92.1 ± 5.4
CNC(=O)Nc1ccc2c(c1)[C@@]1(CC2)OC(=O)N(CC(=O)N(Cc2ccc(F)cc2)[C@@H](C)C(F)(F)F)C1=O | 9.1 ± 0.37 | 2.44 ± 8.2 | 6.71 ± 1 | 7.48 ± 3.8 | -0.0601 ± 2.8 | -5.13 ± 2 | -4.9 ± 5.7 | -1.81 ± 4.7
COc1ccc(/C(Cl)=C(\C=O)c2ccc(OC)cc2)cc1 | 2.6 ± 2.4 | 17.8 ± 21 | 4.97 ± 1.2 | 3.2 ± 5.5 | 1.35 ± 3.3 | -9.16 ± 9.6 | -4.79 ± 8.1 | 1.57 ± 3.4
CC1(C)CCC2=C(O1)c1ccccc1C(=O)C2=O | 10.1 ± 3.2 | 0.565 ± 6.8 | 2.63 ± 1.6 | -4.82 ± 5.1 | 6.33 ± 3.7 | -16.2 ± 7.7 | -0.871 ± 3.1 | 4.94 ± 2
CCCCCOc1ccc(/C=C\c2cccc(O)c2C(=O)O)cc1 | -1.02 ± 4.7 | -1.47 ± 3.3 | 7.71 ± 5.1 | 27.2 ± 7.2 | 5.08 ± 5.7 | 69 ± 16 | 14 ± 3 | 99.2 ± 1.4
ClC1=CC=C(C2=CSC(N/N=C3CCCC/3)=N2)C=C1 | 5.11 ± 3.4 | 11.8 ± 4.8 | 4.35 ± 2.1 | 6.62 ± 2.3 | 1.83 ± 7 | 14.2 ± 9 | 7.09 ± 4.1 | 1.99 ± 3.6
c1cc(SSc2ccns2)sn1 | 7.81 ± 8.7 | -0.684 ± 6.7 | 6.83 ± 7.1 | 5.01 ± 6.3 | 7.13 ± 7.9 | 3.34 ± 12 | 9.28 ± 4 | 11 ± 4.2
C=C1C(=O)O[C@H](CCC)[C@H]1C(=O)O | 0.817 ± 3 | 2.33 ± 5.5 | 3.75 ± 2.7 | -0.423 ± 6.2 | 0.478 ± 2.6 | -0.772 ± 6.7 | 2.9 ± 2 | 0.697 ± 4.5
C=C(C)[C@@H](CC=C(C)C)C[C@@]12C[C@@H](CC=C(C)C)C(C)(C)[C@@](CC=C(C)C)(C(=O)/C(=C(\O)c3ccc(O)c(O)c3)C1=O)C2=O | 13.6 ± 17 | 0.481 ± 8.4 | -2 ± 19 | 17.9 ± 7.4 | 5.26 ± 8.2 | 63 ± 4.7 | -8.29 ± 6.4 | 97.95 ± 0.64
CCCCCCCc1ccc(CCc2cccc(O)c2C(=O)O)cc1 | 1.37 ± 5 | -4.68 ± 3.5 | 8.12 ± 2.9 | 61 ± 10 | 9.04 ± 3.8 | 97.2 ± 1.9 | 8.27 ± 3.7 | 99.4 ± 1.4
CCCCCCCCCCCCCCCc1cccc(O)c1C(=O)O | 6.97 ± 5.3 | 25.7 ± 18 | 6.87 ± 8.5 | 97.15 ± 0.48 | 5.05 ± 6.1 | 100 ± 3.9 | 7.84 ± 4 | 99.49 ± 0.71
CCCC1(c2ccccc2)NC(=O)N(CC(=O)N(C)Cc2c(F)cccc2Cl)C1=O (centres undefined) | 14.2 ± 2.9 | -1.7 ± 2 | 7.15 ± 9.5 | 11.6 ± 7.8 | 6.15 ± 7.3 | 5.75 ± 6.8 | 6.78 ± 1.8 | 3.79 ± 0.91
